Test [1] is described as follows: qHTS profiling for inhibitors of Plasmodium falciparum (3D7) proliferation (AID 743322; call rule not given here;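 also: infected erythrocytes exposed to compound for 72 h before lysis; 100% = DMSO vehicle wells and 0% = 0.29 µM artemisinin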). To be noted: P. falciparum 3D7 proliferation; at 28.7 µM (top of the series) unless noted. A digest of the protocol: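 Erythrocytes infected with P. falciparum (0.3% parasitemia, 2.5% hematocrit) incubated with compounds 72 h at 37 C, 5% CO2. Lysis with saponin/Triton buffer containing SYBR Green I, overnight at room temperature in the dark; DNA fluorescence (485/535 nm) normalised to 0.29 uM artemisinin and DMSO.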

Test [2] in a line: qHTS profiling for inhibitors of Plasmodium falciparum (DD2) proliferation (AID 743323; call rule not given here). As to conditions: lower = more inhibition; at 28.7 µM (top of the series) unless noted. A digest of the protocol: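 P. falciparum Dd2-infected erythrocytes (0.3% parasitemia, 2.5% hematocrit) exposed 72 h at 37 C, 5% CO2. Lysis with SYBR Green, overnight at room temperature, fluorescence 485/535 nm; normalized to 0.29 uM artemisinin and DMSO.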

A short description of test [3]: qHTS profiling for inhibitors of Plasmodium falciparum (HB3) proliferation (AID 743324).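 Also: 100% = DMSO vehicle wells and 0% = artemisinin-treated control wells.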 As to conditions: Plasmodium falciparum HB3 blood-stage proliferation; at 28.7 µM (top of the series) unless noted. A digest of the protocol:
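P. falciparum HB3 grown in erythrocytes (0.3% parasitemia, 2.5% hematocrit final) with compound for 72 h at 37 C, 5% CO2. Parasite DNA detected by SYBR Green after saponin/triton lysis overnight; normalized to 0.29 uM artemisinin and DMSO.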

A short description of test [4]: Identifying Small Molecule Inhibitors of Pancreatic Cancer Stem Cells (SN12C, Spheroid) (AID 1259360).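 Also: 100% = DMSO-treated cells and 0% = wells without cells.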 As to conditions: Potency: SN12C spheroid viability. In a few lines: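 Spheroids grown 14 days in stem cell media on nonadherent hydrogel before screening; cells attached 4 h, then compound exposure 48 h at 37C, 5% CO2. CellTiter-Glo luminescence normalized to DMSO (no inhibition) and no-cell wells (full inhibition).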

The nature of test [5]: Identifying Small Molecule Inhibitors of Pancreatic Cancer Stem Cells (Panc1, Adherent) (AID 1259362).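 Also: compound exposure lasted 48 h before the viability read; plate controls were DMSO-treated cells for no effect and cell-free media wells for full effect.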 To be noted: Potency: viability. In a few lines:
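Pre-formed 14-day tumor spheroids or adherent cells dosed and incubated 48 h, 37C, 5% CO2. Viability assessed by CellTiter-Glo.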

Test [6] in a line: P-glycoprotein substrates identified in KB-3-1 adenocarcinoma cell line, qHTS therapeutic library screen (AID 1346986). Also: nearly all actives have a fitted effect of over 60% in size.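 Also: potency is read from the fitted curve at half-maximal effect; potency is for cytotoxicity meaning loss of cell viability.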 In a few lines:
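Compounds were tested in dose-response against KB-3-1 and KB-8-5-11 cells at 37 degree C for 72 h, and viability was measured by luminescence. AC50 values came from curve fitting with class-based activity calls.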

Test [7] is described as follows: P-glycoprotein substrates identified in KB-8-5-11 adenocarcinoma cell line, qHTS therapeutic library screen (AID 1346987). Also: nearly all actives have a fitted effect of over 65% in size. Also: potency is read from the fitted curve at half-maximal effect. As to activity change, negative = cytotoxicity: % is scaled to controls: 0 for no effect and ±100 for the full control effect. A digest of the protocol:
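P-gp-mediated resistance screen: KB-8-5-11 cells treated 72 h with compounds in dose-response. CellTiter-Glo viability.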

A short description of test [8]: Identifying Small Molecule Inhibitors of Pancreatic Cancer Stem Cells (A278, Adherent) (AID 1259361).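 Also: 100% = DMSO-treated cells and 0% = cell-free media-only wells; nearly all actives have a fitted effect of over 35% in size.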 In a few lines:
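Spheroids grown 14 days in stem cell media on hydrogel-coated nonadherent plates; 2D lines seeded directly. Compounds added after 4 h attachment, 48 h at 37C, 5% CO2; CellTiter-Glo luminescence normalized to DMSO (no inhibition) and no-cell wells (full inhibition).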

Values joined by “and” are separate entries in the source; they are usually repeats but may differ in a detail not shown here. Identical values can stand only once. Results filed as inconclusive are left out. Active and inactive are the calls of the source. Unless noted, calls follow the shape of the dose curve; as a rule, active = well fitted curve in the direction sought with a large enough effect; inconclusive = small, poorly fitted or top-dose-only effect, or another doubt; inactive = no such curve, though single readings can be large; an effect the other way counts as inactive or inconclusive.

Consider `O=c1cc(C2=CC=CC3Sc4ccccc4SC23)oc(N2CCOCC2)c1` (stereo unspecified), for which the remaining parasite growth % (stronger effect = lower value) in test [1] stood at 90.9%. Moreover, in test [2], the activity, percent of control stood at 88.7%. Further, the remaining proliferation (% of control), lower = more inhibition in test [3] was 76.5%. The Potency result in test [4] and in test [5] was “inactive” each time.
Turning to `N[C@H]1C[C@H]1c1ccc(-c2cccc(O)c2)cc1`, the Potency result in test [6] and in test [7] was “inactive” in each case.
For `O=C(NC[C@H](O)CN1CCc2ccccc2C1)c1cc(NC2COC2)ncn1`, the Potency result in test [6] and in test [7] was “inactive” throughout.
With `C=C1[C@H]2CC[C@]3(O)[C@@](CC[C@@H]4[C@](C)(C(=O)O)CCC[C@]43C)(C2)[C@H]1OC(=O)/C(C)=C\C`, the Potency entry in test [6] and in test [7] was “inactive” throughout.
With `CC(=O)O[C@@H]1[C@H]2[C@@H](OC(=O)c3ccccc3)[C@@H](C)C[C@]2(O)[C@H](OC(C)=O)[C@@]2(C)[C@@H]3CC(C)(C)C(=O)[C@]3(OC(C)=O)C[C@@]12C`, in test [6], the Potency entry is “inactive”.
Take `CC1CCC2C(C)(C)C(O)CCC2(C)C12Cc1c(O)cc3c(c1O2)C(N)=NC3` (stereo unspecified): the Potency entry in test [6] and in test [7] was “inactive” each time.
Turning to `COC(=O)[C@H](OC(C)=O)[C@H]1C(C)(C)C(=O)[C@H]2CC3=C4CC(=O)O[C@@H](c5ccoc5)[C@]4(C)CCC3[C@@]1(C)C2=O` (stereo partly specified), the Potency entry in test [6] and in test [7] was “inactive” each time.
As for `COc1cc(C2c3cc(O)c(OC)cc3CC(CO)C2CO)ccc1O` (stereo unspecified), the Potency entry in test [6] and in test [7] was “inactive” each time.
On to `CC(NC(=O)Cc1cc(F)cc(F)c1)C(=O)NC(C(=O)OC(C)(C)C)c1ccccc1` (stereo unspecified), for which the remaining parasite growth % (stronger effect = lower value) in test [1] stood at 103%. The compound further registered an activity, percent of control in test [2] of 97.7%. The remaining proliferation (% of control), lower = more inhibition in test [3] is 104%. Moreover, the IC50 (viability decrease) entry in test [8] was “inactive”. Also, the Potency entry in test [5] was “inactive”.
With `CC1=C2C(=O)O[C@@H](c3ccoc3)[C@]2(C)CCC1`, the Potency entry in test [6] is “inactive”.
With `C[C@@H]1CC[C@]2(C(=O)O)CC[C@]3(C(=O)O)C(=CCC4[C@@]5(C)CC[C@H](O[C@@H]6O[C@@H](C)[C@H](O[C@@H]7O[C@H](CO)[C@@H](O)[C@H](O)[C@H]7O)[C@@H](O)[C@H]6O)C(C)(C)C5CC[C@]43C)C2[C@H]1C` (stereo partly specified), the Potency result in test [6] and in test [7] was “inactive” throughout.
`CC(=O)O[C@H]1CC[C@@]2(CI)C(=CC[C@@H]3[C@@H]2CC[C@]2(C)[C@@H]([C@H](C)CCCC(C)C)CC[C@@H]32)C1`: the outcome in test [6] and in test [7] was “inactive [at 9.29 µM]” throughout.
In the case of `CC1=CCC2C(C)(CO)CCCC2(C)C1CC12OC1C(O)C(CO)=CC2O` (stereo unspecified), the Potency entry in test [6] and in test [7] was “inactive” each time.
In the case of `C[C@@H]1O[C@@H](O[C@H]2[C@H](OC(=O)[C@]34CCC(C)(C)C[C@H]3C3=CCC5[C@@]6(C)CC[C@H](O[C@@H]7O[C@H](CO[C@@H]8OC[C@H](O)[C@H](O)[C@H]8O)[C@@H](O)[C@H](O)[C@H]7O)C(C)(C)C6CC[C@@]5(C)[C@]3(C)C[C@H]4O)OC[C@@H](O)[C@@H]2O)[C@H](O)[C@H](O)[C@H]1O[C@@H]1OC[C@H](O)[C@H](O[C@@H]2OC[C@@H](O)[C@H](O)[C@H]2O)[C@H]1O` (stereo partly specified), the outcome in test [6] was “inactive [at 9.29 µM]”. Further, the activity change, negative = cytotoxicity in test [7] is 1.25% [at 9.29 µM] (inactive).
Regarding `CC1=CC(=O)C2C(C)(C)CC(O)CC2(C)C1CO` (stereo unspecified), the Potency result in test [6] and in test [7] was “inactive” throughout.
`Cc1c(-c2ccnn2C)cc(C(=O)NCc2ccc(S(C)(=O)=O)cn2)c(=O)n1-c1cccc(C(F)(F)F)c1`: the Potency entry in test [6] and in test [7] was “inactive” throughout.
For `Cc1onc(-c2ccccc2)c1C(=O)N[C@@H]1C(=O)N2[C@@H]1SC(C)(C)[C@@H]2C(=O)O`, the Potency result in test [6] and in test [7] was “inactive” in each case.
As for `C=C1C2=CC(O)C(C)C1(C)CC/C(C)=C/CCC1(C)OC1C2=O` (stereo unspecified), the Potency entry in test [6] and in test [7] was “inactive” throughout.
Take `CC(=O)c1cnc2ccc(-c3cc(Cl)c(O)c(Cl)c3)nc2c1NC1CCC(CN(C)C)CC1` (stereo unspecified): the Potency was 0.013 µM (active) in test [6]; 119 nM (active) and 23.1 nM (active) in test [7].
Regarding `C=C1C(=O)OC2CC(C)=C(C(C)CCCO[C@@H]3O[C@H](CO)[C@@H](O)[C@H](O)[C@H]3O)C(O)C12` (stereo partly specified), the Potency entry in test [6] and in test [7] was “inactive” in each case.
As to `C/C=C(/C)C(=O)O[C@H]1C=C(C)C[C@H](OC(=O)c2ccc(O)cc2)C2[C@](O)(C(C)C)CC[C@@]21C` (stereo partly specified), the Potency result in test [6] and in test [7] was “inactive” throughout.
Turning to `O=C(/C=C/c1ccc(O)cc1)OCC1=CC2OC(=O)C3=CO[C@@H](O[C@@H]4O[C@H](CO)[C@@H](O)[C@H](O)[C@H]4O)[C@H]1[C@@H]32` (stereo partly specified), the Potency entry in test [6] and in test [7] was “inactive” in each case.
In the case of `CCN(c1cc(C#CCN2CCOCC2)cc(C(=O)NCc2c(C)cc(C)[nH]c2=O)c1C)C1CCC(N(C)CCOC)CC1` (stereo unspecified), the Potency entry in test [6] and in test [7] was “inactive” each time.
`CC(C)C1=CC2=CCC3[C@](C)(CCC[C@@]3(C)C(=O)O)C2CC1O` (stereo partly specified): the Potency entry in test [6] and in test [7] was “inactive” throughout.
Consider `C[C@@H]1O[C@@H](O[C@H]2[C@H](OC(=O)C34CCC5(C)C(=CCC6C7(C)CC(O)C(O[C@@H]8O[C@H](C(=O)O)[C@@H](O)[C@H](O)[C@H]8O)C(C)(C(=O)O)C7CCC65C)C3CC(C)(C)CC4O)O[C@H](C)[C@@H](O)[C@@H]2O)[C@H](O)[C@@H](O[C@@H]2OC[C@](O)(CO)[C@H]2O[C@@H]2O[C@H](CO)[C@@H](O)[C@H](O)[C@H]2O)[C@H]1O` (stereo partly specified), for which the outcome in test [6] was “inactive [at 9.29 µM]”. In addition, the activity change, negative = cytotoxicity in test [7] was 5.75% [at 9.29 µM] (inactive).
Consider `COc1c(OC2OC(CO)C(O)C(O)C2O)ccc(O)c1C(=O)OCc1ccccc1O[C@@H]1O[C@H](CO)[C@@H](O)[C@H](O)[C@H]1O` (stereo partly specified), for which the Potency entry in test [6] and in test [7] was “inactive” in each case.
With `O=C(OCc1cccc(O)c1O[C@@H]1O[C@H](CO)[C@@H](O)[C@H](O)[C@H]1O)C1(O)C(=O)C2C=CC1C1C=CC(=O)C(O)(C(=O)OCc3cccc(O)c3O[C@@H]3O[C@H](CO)[C@@H](O)[C@H](O)[C@H]3O)C21` (stereo partly specified), the outcome in test [6] and in test [7] was “inactive [at 9.29 µM]” in each case.
Regarding `C=C[C@H]1[C@H](O[C@@H]2O[C@H](CO[C@@H]3OC[C@](O)(CO)[C@H]3O)[C@@H](O)[C@H](O)[C@H]2O)OC=C2C(=O)OCC[C@H]21`, the Potency result in test [6] and in test [7] was “inactive” throughout.
In the case of `CC1CCC23COC(=O)C2=CC(O)CC3C1(C)CCC1=CC(=O)OC1O` (stereo unspecified), the Potency result in test [6] and in test [7] was “inactive” throughout.
Consider `CCC(CCO[C@@H]1O[C@H](CO[C@H]2OC[C@](O)(CO)[C@H]2O)[C@@H](O)[C@H](O)[C@H]1O)C(C)(C)O` (stereo partly specified), for which the Potency result in test [6] and in test [7] was “inactive” throughout.
In the case of `CC1(C)C(=O)N2c3ccccc3[C@]3(CC(n4cnc5ccccc5c4=O)C(=O)O3)[C@H]2N1O` (stereo partly specified), the Potency result in test [6] and in test [7] was “inactive” each time.
